Assay results as given in the supplement of paper PMC7366291.
Counter-ions that a name gives are not always drawn. ± gives the standard deviation or the standard deviation of the averaged measurements.

Key:
Conditions in all cases: 25 µM; exposure: 24-48 hpf
[1] = system: Danio rerio Tg(wt1b:EGFP) embryo, pronephros; assay: glomerular separation, fold change vs DMSO control; higher = glomeruli further apart (abnormal)
In short: (§1)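 Dechorionated Tg(wt1b:EGFP) zebrafish embryos were exposed to 25 μM compound in 0.5% DMSO, HEPES-buffered E3 with 0.003% PTU, from 24 to 48 hpf at 28.5°C. Pronephroi were imaged dorsally in agarose-filled 96-well plates (470 nm, 10 z-slices). On maximum projections, 16 reference points were set manually in Fiji and a macro computed distances and angles. Values more than 2 SD from the feature mean were excluded. Each feature is a fold change relative to the mean of same-day DMSO controls.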

[2] = system: Danio rerio Tg(wt1b:EGFP) embryo, pronephros; assay: glomerular width (mean of left and right), fold change vs DMSO control; higher = wider glomerulus
In short: as §1

[3] = system: Danio rerio Tg(wt1b:EGFP) embryo, pronephros; assay: fraction of imaged embryos annotated as normal kidney; higher = less nephrotoxic; extreme values may be limits of the assay
In short: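 Embryos of the Tg(wt1b:EGFP) zebrafish line were dechorionated and held in 12-well plates with 25 μM compound in 0.5% DMSO and 5 mM HEPES-buffered E3 containing 0.003% PTU, from 24 to 48 hpf at 28.5°C. Larvae were then anaesthetised with tricaine, set dorsal side up in agarose-filled 96-well plates, and their pronephroi imaged by widefield fluorescence at 470 nm over 10 z-slices. Each value is the fraction of embryos per treatment placed in the normal-kidney category after manual annotation of maximum projections.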

[4] = system: Danio rerio Tg(wt1b:EGFP) embryo, pronephros; assay: pronephric angle neck segment to proximal convoluted tubule (mean of left and right), fold change vs DMSO control; higher = larger pronephric angle
In short: as §1

| Structure (SMILES) | glomerular separation [1] | glomerular width [2] | fraction of imaged embryos annotated as normal kidney [3] | pronephric angle neck segment [4] |
| --- | --- | --- | --- | --- |
| CN(C)CCc1c[nH]c2ccc(Cn3cncn3)cc12 [Rizatriptan benzoate] | 0.941 ± 0.29 | 1.01 ± 0.025 | 0.5 | 1.02 ± 0.07 |
| CC(=O)OCC(=O)[C@@]1(O)CC[C@H]2[C@@H]3CCC4=CC(=O)CC[C@]4(C)[C@H]3[C@@H](O)C[C@@]21C [Cortisol acetate] | 1.43 ± 0.59 | 1.29 ± 0.049 | 0.25 | 1.01 ± 0.031 |
| Cc1nc(=O)c2cc(CN(C)c3ccc(C(=O)N[C@@H](CCC(=O)O)C(=O)O)s3)ccc2[nH]1 [Raltitrexed] | 0.711 ± 0.3 | 1.08 ± 0.017 | 0.917 | 0.9802 ± 0.0082 |
| Cc1cnc(C(=O)O)c[n+]1[O-] [Acipimox] | 1.01 ± 0.23 | 1.015 ± 0.0095 | 1 | 0.94922 ± 0.00089 |
| CC[C@H]1OC(=O)C[C@@H](O)[C@H](C)[C@@H](O[C@@H]2O[C@H](C)[C@@H](O[C@H]3C[C@@](C)(O)[C@@H](O)[C@H](C)O3)[C@H](N(C)C)[C@H]2O)[C@@H](CC=O)C[C@@H](C)C(=O)/C=C/C(C)=C/[C@@H]1CO[C@@H]1O[C@H](C)[C@@H](O)[C@@H](OC)[C@H]1OC [Tylosin] | 0.911 ± 0.28 | 0.983 ± 0.0057 | 0.833 | 1.005 ± 0.0099 |
| O=C(O)CNC(=O)C(CS)Cc1ccccc1 (centres undefined) [Thiorphan] | 0.84 ± 0.35 | 1.04 ± 0.036 | 0.75 | 0.994 ± 0.017 |
| CCCc1ncc(C[n+]2ccccc2C)c(N)n1 [Amprolium hydrochloride] | 1.14 ± 0.19 | 0.936 ± 0.042 | 1 | 1 ± 0.018 |
| c1ccc2[nH]c(-c3cscn3)nc2c1 [Tiabendazole] | 1.4 ± 0.65 | 1.01 ± 0.12 | 0.667 | 1.04 ± 0.02 |
| COc1ccccc1OCC(O)CN1CCN(CC(=O)Nc2c(C)cccc2C)CC1 (centres undefined) [Ranolazine] | 0.739 ± 0.33 | 1.021 ± 0.0091 | 0.833 | 1.01 ± 0.029 |
| Cc1ccc2c(c1)c1c3n2CCNC3CCC1 (centres undefined) [Pirlindole mesylate] | 0.876 ± 0.33 | 1.07 ± 0.036 | 0.833 | 0.95 ± 0.0043 |
| CCCCc1oc2ccccc2c1C(=O)c1cc(I)c(OCCN(CC)CC)c(I)c1 [Amiodarone hydrochloride] | 2 ± 1.1 | 0.862 ± 0.021 | 0.4 | 1.14 ± 0.13 |
| C[C@H]1O[C@@H](O[C@H]2[C@@H](O)C[C@H](O[C@H]3[C@@H](O)C[C@H](O[C@H]4CC[C@@]5(C)[C@H](CC[C@@H]6[C@@H]5C[C@@H](O)[C@]5(C)[C@@H](C7=CC(=O)OC7)CC[C@]65O)C4)O[C@@H]3C)O[C@@H]2C)C[C@H](O)[C@@H]1O [Digoxin] | 1.43 ± 0.52 | 1.08 ± 0.023 | 0.75 | 0.9342 ± 0.0075 |
| COc1cc(OC)c(C(=O)CCCN2CCCC2)c(OC)c1 [Buflomedil hydrochloride] | 1.14 ± 0.33 | 1.08 ± 0.06 | 0.917 | 1.01 ± 0.053 |
| CN(C)CCOc1ccc(/C(=C(/CCCl)c2ccccc2)c2ccccc2)cc1 [Toremifene] | 0.881 ± 0.39 | 0.904 ± 0.08 | 0.917 | 1.04 ± 0.018 |
| CC(=O)O[C@H]1C[C@@H]2CC[C@@H]3[C@H](CC[C@@]4(C)[C@H]3C[C@H]([N+]3(C)CCCCC3)[C@@H]4OC(C)=O)[C@@]2(C)C[C@@H]1N1CCCCC1 [Vecuronium bromide] | 1.01 ± 0.35 | 0.967 ± 0.024 | 1 | 1.03 ± 0.028 |
| COc1ccc([C@@H]2Sc3ccccc3N(CCN(C)C)C(=O)[C@@H]2OC(C)=O)cc1 [Diltiazem hydrochloride] | 0.914 ± 0.32 | 1.24 ± 0.11 | 0.667 | 1.211 ± 0.0023 |
| C=C1/C(=C\C=C2/CCC[C@]3(C)[C@@H]([C@H](C)/C=C/[C@@H](O)C4CC4)CC[C@@H]23)C[C@@H](O)C[C@@H]1O [Calcipotriene] | 1.01 ± 0.34 | 1.06 ± 0.012 | 0.75 | 0.89787 ± 0.00058 |
| O=C(Nc1cccc2c(=O)cc(-c3nnn[nH]3)oc12)c1ccc(OCCCCc2ccccc2)cc1 [Pranlukast] | 1.04 ± 0.37 | 1.01 ± 0.019 | 0.833 | 1.01 ± 0.041 |
| CN1CCCC(n2nc(Cc3ccc(Cl)cc3)c3ccccc3c2=O)CC1 (centres undefined) [Azelastine hydrochloride] | 0.737 ± 0.21 | 0.885 ± 0.04 | 1 | 1.11 ± 0.024 |
| C[C@]12CC[C@@H]3c4ccc(OS(=O)(=O)O)cc4CC[C@H]3[C@@H]1CCC2=O [Estropipate] | 1.27 ± 0.59 | 0.95203 ± 0.00068 | 0.75 | 1.02 ± 0.012 |
| CC(C)(C)NC[C@H](O)COc1ccccc1C1CCCC1 [Penbutolol sulfate] | 0.661 ± 0.15 | 0.988 ± 0.02 | 0.917 | 1.02 ± 0.02 |
| CCN1CC(CCN2CCOCC2)C(c2ccccc2)(c2ccccc2)C1=O (centres undefined) [Doxapram hydrochloride] | 0.953 ± 0.32 | 0.981 ± 0.0026 | 0.833 | 0.9542 ± 0.0079 |
| O=P(O)(O)C(O)(Cn1ccnc1)P(=O)(O)O [Zoledronic acid hydrate] | 1.2 ± 0.37 | 1.04 ± 0.015 | 1 | 0.989 ± 0.0085 |
| Cc1cc(C(C)(C)C)c(O)c(C)c1CC1=NCCN1 [Oxymetazoline hydrochloride] | 1.08 ± 0.39 | 1.03 ± 0.078 | 0.833 | 0.976 ± 0.042 |
| O=S(=O)(O)CCS [Mesna] | 0.716 ± 0.21 | 1.07 ± 0.057 | 1 | 1.07 ± 0.047 |
| Clc1ccc2c(c1)CCc1cccnc1C2=C1CCNCC1 [Desloratadine] | 0.811 ± 0.28 | 0.94 ± 0.011 | 0.917 | 1.06 ± 0.044 |
